Screens (PubChem)
Sampled rows, rich in hits. Any-hit rate of the full collection: about 3.1%.
VDR inhibitor = Inhibitors of the vitamin D receptor (VDR): qHTS. Vitamin D3 receptor (Homo sapiens), P11473. VDR-SRC2-3 peptide fluorescence polarization, 2 h. Potency, µM, for inactives: max response, negative = inhibition, usual class: inhibitors. hit rate 0.93% among 400,000. AID 504847, 2011; further: potency means the concentration at half of the fitted maximal effect; on the % scale 0 is the no-effect control and ±100 the full control effect
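Fluorescence polarization assay of small-molecule disruption of VDR binding to coregulator peptide SRC2-3. Compounds and controls pin-transferred, then read after 2 h incubation at ambient room temperature.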
uPA generation = qHTS for Inhibitors of Cell Surface uPA Generation; cell surface uPA generation assay, qHTS; hit rate 0.31% among 330,000; Potency, µM (top dose mostly 38.3 µM), for inactives: at the top dose activity change, negative = inhibition, actives largely listed as inhibitors; active means well fitted inhibition curve with a large enough effect; inconclusive means small, poorly fitted or top-dose-only effect; inactive means no such curve, though single readings can be large or run the other way; tested in mouse RAW 264.7 cells; further: potency means the concentration at half of the fitted maximal effect; on the % scale 0 is the no-effect control and ±100 the full control effect; nearly all actives have a fitted effect of over 55% in size
TSG101-PTAP inh = qHTS Assay for Iinhibitors of HIV-1 Budding by Blocking the Interaction of PTAP/TSG101; 340,000 tested, under 10 active; Tumor susceptibility gene 101 protein (Homo sapiens), Q99816; AID 493005, 2010; Fluorescence polarization, FITC-PTAP peptide / Tsg101 binding; Potency, µM (highest dose often 115 µM), without a hit: at the top dose activity change, negative = inhibition, actives largely listed as inhibitors; active means well fitted inhibition curve with a large enough effect in the main read-out, with a control signal flat, not every such curve was filed as active; inconclusive means small, poorly fitted or top-dose-only effect, or effect the other way, or a change in a side signal; inactive means no such curve, though single readings can be large or run the other way; further: potency means the concentration at half of the fitted maximal effect; % of control where 0% means no effect
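FP read-out: FITC-PTAP peptide, 50 nM final, binding Tsg101 binding domain, 10 uM final; 20 min, r.t.; 10 mM HEPES pH 7.5, 0.15 M NaCl, 0.01% Tween 20, 3 mM EDTA, 0.1 mM TCEP.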
TSHR antag = Antagonists of the Thyroid Stimulating Hormone Receptor: HTS campaign | hit rate 0.2% among 330,000 | TSHR-expressing cells, TSH-stimulated cAMP HTRF, 2 h; stronger effect = lower value | AID 504810, 2011 | Thyrotropin receptor (Homo sapiens), P16473 | activity change, negative = inhibition, % at 11.5 µM;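 active means activity change below a set negative limit, meaning inhibition stronger than a set level, cut at about -70% in these data; inconclusive means activity change between two set negative limits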; further: on the % scale 0 is the no-effect control and ±100 the full control effect
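TSHR-expressing cells were treated with compounds, then stimulated with TSH at EC80 (4nM final) for 2 hours at 37 deg C. Cellular cAMP was measured by HTRF competition between lysate cAMP and cAMP-d2 for a cryptate-labelled anti-cAMP antibody.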
PLK1 PBD block = qHTS for Inhibitors of PLK1-PDB (polo-like kinase 1 - polo-box domain): Primary Screen; Serine/threonine-protein kinase PLK1 (Homo sapiens), P53350; Plk1 PBD binding of FITC phosphopeptide, fluorescence polarization; Potency, µM, without a hit: max response, negative = inhibition, usual class: inhibitors; hit rate 2.8% among 360,000; AID 720504, 2013; further: potency means the concentration at half of the fitted maximal effect; series mostly up to about 57 µM; on the % scale 0 is the no-effect control and ±100 the full control effect; nearly all actives have a fitted effect of over 65% in size
Target sequence (P53350 whole entry, looked up, the tested form may be a part): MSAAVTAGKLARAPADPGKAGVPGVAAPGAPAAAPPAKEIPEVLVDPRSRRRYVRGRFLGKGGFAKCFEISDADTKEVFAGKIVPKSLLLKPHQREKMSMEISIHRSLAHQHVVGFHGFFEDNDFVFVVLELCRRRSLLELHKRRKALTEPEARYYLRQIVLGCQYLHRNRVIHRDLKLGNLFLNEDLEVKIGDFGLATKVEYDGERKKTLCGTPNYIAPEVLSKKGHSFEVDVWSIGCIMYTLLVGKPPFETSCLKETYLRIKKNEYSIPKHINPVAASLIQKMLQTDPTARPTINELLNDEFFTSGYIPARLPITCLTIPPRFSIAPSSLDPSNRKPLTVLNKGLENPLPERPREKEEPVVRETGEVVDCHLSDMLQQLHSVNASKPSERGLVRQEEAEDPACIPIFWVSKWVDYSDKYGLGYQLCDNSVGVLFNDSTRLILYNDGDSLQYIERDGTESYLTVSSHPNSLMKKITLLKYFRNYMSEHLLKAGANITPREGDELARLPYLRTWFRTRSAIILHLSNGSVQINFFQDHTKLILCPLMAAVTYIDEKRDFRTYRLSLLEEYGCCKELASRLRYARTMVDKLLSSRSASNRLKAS
* marks the source's active call; other numbers are inactive results; u = inconclusive; x = no result shown. Unless noted, the call rests on the fitted dose curve; in most records, active means well fitted curve in the direction sought with a large enough effect; inconclusive means small, poorly fitted or top-dose-only effect, or another doubt; inactive means no such curve, though single readings can be large; an effect the other way counts as inactive or inconclusive.

SMILES	VDR inhibitor	uPA generation	TSG101-PTAP inh	TSHR antag	PLK1 PBD block
COC(=O)c1c(SC)nc2ccccc2c1OCc1ccc(Cl)cc1	3%	x	x	x	x
Cc1ccc(C)c(Cn2c(=O)n(CCCCC(=O)NCc3ccccc3Cl)c(=O)c3ccccc32)c1	-4%	x	x	x	x
COc1cc2c(cc1CC=C(C)C)C(=O)C[C@@H](c1ccc(O)cc1)O2	0%	x	x	x	x
COc1ccc(-c2nc3sc(CCNC(=O)c4cc(OC)c(OC)c(OC)c4)c(C)n3n2)cc1	13%	x	x	x	x
O=C(Oc1ccccc1)N1CCC2(CCCN(c3ncccn3)C2)CC1	-10%	x	x	x	x
Cc1ccccc1NC(=O)c1ccc([N+](=O)[O-])o1	12%	-7%	-1%	13	-10%
O=C(Cn1ccn(-c2ccc(F)c(F)c2)c(=O)c1=O)Nc1ccccc1F	14%	x	x	x	x
CC(Cl)OC(=O)Nc1cccc2cccnc12 (stereo not drawn)	5%	x	x	x	x
CCOc1ccccc1/C=C/c1nc2ccccc2[nH]c1=O	u	-10%	0%	-5	3.8µM*
CCOC(=O)N1CCN(C(=O)CSCc2ccccc2)CC1	u	1%	-1%	6	-9%
CCOc1ccc(C2=NC(c3cccs3)=Nc3ccc(CC)cc3N2)cc1OCC	-7%	x	x	x	x
Nc1cc(S(=O)(=O)Nc2ccccc2Cl)ccc1N1CCOCC1	-20%	-27%	0%	5	1%
Cc1ccc(S(=O)(=O)N2C(=O)C(c3ccccc3)SC2=Nc2ccccc2)cc1 (stereo not drawn)	u	4%	-1%	5	9.5µM*
CC(C)n1nnc2cc(C(=O)O)ccc21	8%	x	x	x	x
C/C(=N\NC(=O)c1ccccc1O)C1C(=O)c2ccccc2C1=O	8%	1%	-2%	-22	-1%
O=C(c1ccncc1)N1CCC2(CCCN(c3cccc(-c4ccccc4)c3)C2)CC1	45µM*	x	x	x	x
c1ccc(CCc2nn3c(Cn4nnc5ccccc54)nnc3s2)cc1	u	-5%	-1%	7	13µM*
O=c1[nH]c(=O)n(Cc2ccccc2)c2nc(-c3ccco3)cc(C(F)(F)F)c12	22%	-18%	-3%	-5	-11%
CCOc1ccc(NC(=O)CN2CCN(CC(=O)c3ccc(OC)c(OC)c3)CC2)cc1	-29%	-4%	2%	2	19µM*
COc1ccc(CCNC(=O)c2coc(=O)c(Br)c2)cc1	-14%	u	0%	-13	-8%
O=C(CCN1CCC2CCC(C2)C1)c1ccc(F)cc1 (stereo not drawn)	u	0%	1%	x	8.4µM*
Cc1ccc(N2CCN(C(=O)c3ccc4c(Cl)c5c(nc4c3)CCCC5)CC2)c(C)c1	-11%	x	x	x	x
O=C(CSc1n[nH]c(=O)[nH]c1=O)Nc1ccc2c(c1)C(=O)c1ccccc1C2=O	u	-6%	-6%	-13	6.7µM*
CCOC(=O)C1CCCN(C(=O)CSc2nc(C)cc(C)n2)C1 (stereo not drawn)	-1%	0%	1%	27	-14%
CCOC(=O)c1sc(NC(=O)c2cc(-c3ccc(C)cc3)nc3ccccc23)c(C#N)c1C	79µM*	3%	0%	-47	2.7µM*
N#CC1=C2SCN(Cc3ccco3)CN2C(=O)CC1c1ccccc1F (stereo not drawn)	32µM*	x	-6%	-6	27µM*
O=C(Cc1cccc2ccccc12)Nc1ccc(O)cc1C(=O)O	u	3%	1%	-1	27µM*
Cc1nc(SCC(=O)c2ccc(F)cc2)n[nH]1	71µM*	-4%	-3%	6	27µM*
COc1ccc(-c2cc3nc(C)c(CCC(=O)Nc4ccccc4C(C)=O)c(C)n3n2)c(OC)c1	-15%	x	x	x	x
CC(C)(C)NC(=S)Nc1ccc(Nc2ccccc2)cc1	-24%	x	-3%	4	30µM*
